# Bioassay records: PubChem, several laboratories
# Rows were chosen to be rich in hits. Some 5.9% of all compounds tested hit in one or more screens of this group.
# ALR inh: blocks human ALR sulfhydryl oxidase activity; hit rate 3.8% among 290,000; inhibition, % (concentration not given with the values); P55789; purified ALR, DTT oxidation, H2O2 HRP-luminol luminescence;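 active = mean replicate inhibition above about 79%, with every replicate also reaching it, limit read from the data; inconclusive = only one of the two criteria met; inactive = mean below limit and not every replicate reaching it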
# Target sequence (P55789 whole entry, looked up): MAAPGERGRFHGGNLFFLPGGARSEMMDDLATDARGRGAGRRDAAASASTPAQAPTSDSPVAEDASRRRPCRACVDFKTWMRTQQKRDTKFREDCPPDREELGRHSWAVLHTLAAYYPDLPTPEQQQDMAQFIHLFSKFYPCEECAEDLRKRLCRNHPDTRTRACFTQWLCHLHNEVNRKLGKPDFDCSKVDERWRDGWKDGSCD
# Rtt109 Vps75: C. albicans Rtt109 histone acetyltransferase inhibition. inhibition, % at 34.9 µM. hit rate 0.16% among 330,000. purified Rtt109/Vps75, ThioGlo CoA-SH fluorescence, 4 h;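 active = inhibition of at least 50% in every replicate; inconclusive = best replicate reaches 50% inhibition but some replicates fall short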
# ABHD5 PLIN5 PPI: inhibitors of human ABHD5-perilipin-5 interaction | Q00G26+Q8WTS1 | hit rate 0.78% among 360,000 | Split G. princeps luciferase complementation, luminescence, 4 h | inhibition, % at 4 µM | AID 602281;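 active = inhibition above the mean inhibition across every tested compound plus 3 SD, cut at about 22% in these data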
# rCAG binder: r(CAG) repeat RNA binding; inhibition, % at 3 µM; AID 651821; hit rate 1.3% among 370,000; TO-PRO-1 dye displacement fluorescence;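 active = inhibition above the plate cutoff, the mean of all test compounds on that plate plus 3 SD, cut at about 35% in these data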;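 note: higher means more dye released from RNA so lower well fluorescence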
# PRMT1 inh: PRMT1 (human) inhibition, primary screen; Q99873; recombinant PRMT1, activity-based probe fluorescence polarization; inhibition, % at 2.79 µM; hit rate 1.3% among 370,000;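 active = inhibition above about 21% made by adding two undisclosed values, limit read from the data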
# LANA-H2B inh: blocks KSHV LANA binding to histone H2A/H2B | Q9QR71 | cell-free LANA-H2A/H2B peptide, fluorescence polarization | inhibition, % (test concentration not listed) | hit rate 0.6% among 320,000 | AID 2629; in the data active = inhibition mostly above about 10%, no sharp cut-off; inactive = mostly below about 6.7%
# ABHD5 PLIN5 conf: confirmation of human ABHD5-PLIN5 interaction inhibitors | shares compounds with ABHD5 PLIN5 PPI | biochemical ABHD5-PLIN5 interaction, luminescence | inhibition, % at 4 µM | hit rate 67% among 2,200; in the data active = inhibition above about 23%
# HNF4 split-luc: counter-screen for ABHD5-PLIN5 inhibitors: HNF4 split-luciferase; shares compounds with ABHD5 PLIN5 PPI; HNF4 dimerization, luminescence, biochemical; inhibition, % at 4 µM; hit rate 77% among 2,200;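 active = mean inhibition across replicate wells exceeding the computed hit threshold, cut at about 13% in these data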;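 note: light from luciferase halves that rejoin when HNF4 fusion proteins dimerize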
# Target sequence (P41235 whole entry, looked up, the tested form may be a part): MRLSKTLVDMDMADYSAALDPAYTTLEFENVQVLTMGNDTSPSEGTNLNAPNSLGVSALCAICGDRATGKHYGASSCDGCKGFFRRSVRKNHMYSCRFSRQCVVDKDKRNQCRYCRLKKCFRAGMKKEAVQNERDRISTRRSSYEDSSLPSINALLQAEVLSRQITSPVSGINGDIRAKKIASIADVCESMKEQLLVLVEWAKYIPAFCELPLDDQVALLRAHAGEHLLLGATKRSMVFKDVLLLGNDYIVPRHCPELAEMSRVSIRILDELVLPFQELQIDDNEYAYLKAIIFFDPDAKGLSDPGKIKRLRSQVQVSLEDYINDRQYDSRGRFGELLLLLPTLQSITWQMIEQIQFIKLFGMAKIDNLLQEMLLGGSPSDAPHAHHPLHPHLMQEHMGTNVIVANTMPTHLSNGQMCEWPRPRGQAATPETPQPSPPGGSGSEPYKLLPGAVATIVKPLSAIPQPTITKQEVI
# A number is an active result; – = inactive; ? = inconclusive; · = no result given.
SMILES,ALR inh,Rtt109 Vps75,ABHD5 PLIN5 PPI,rCAG binder,PRMT1 inh,LANA-H2B inh,ABHD5 PLIN5 conf,HNF4 split-luc
O=[N+]([O-])c1ccc(N2N=C(c3ccco3)CC2c2ccccc2)cc1 (stereo not drawn),–,–,29.0,–,–,–,–,24.4
Nc1ccccc1-c1nc2ccccc2s1,–,–,–,–,–,–,·,·
COC(=O)[C@H]1C[C@@]2(N3CCCC3)c3ccccc3N[C@H]2N1S(=O)(=O)c1ccc([N+](=O)[O-])cc1,·,·,·,–,–,·,·,·
CCSc1nnc(-c2c[nH]c3ccccc23)o1,–,–,98,·,·,–,–,–
CC(C)[C@H](CN1CCC[C@H]1CN1C(N)=NC[C@@H]1Cc1ccccc1)N1C[C@@H](Cc2ccccc2)N(CCc2ccc(Cl)c(Cl)c2)C1=N,–,–,36,·,·,–,23,–
c1ccc(CCn2nnc(-c3ccc(N4CCOCC4)cc3)n2)cc1,·,·,·,–,–,·,·,·
O=C(/C(=C/c1ccc(Cl)cc1)c1nc2ccccc2[nH]1)c1cccs1,–,–,58,·,·,–,101,94
COC(=O)[C@]12C[C@H](CC(=O)N3CCCC3)C(=O)N(Cc3ccccc3)C1=C[C@H](C(C)(C)C)O[C@@H]2C,·,·,·,–,–,·,·,·
CCN1c2ccccc2NC2N=C(OC)C(c3ccccc3)C21 (stereo not drawn),98.6,–,47.9,·,·,–,–,12.8
COc1cccc(-c2cc3nc(C)c(C)c(N4CCN(Cc5ccco5)CC4)n3n2)c1,·,·,·,·,–,·,·,·
CCC(=O)Nc1ccc(NC(=O)c2ccc3c(c2)OCO3)cc1,–,–,–,–,–,–,·,·
Cc1ccc(NC(=O)CSc2nccn2C)cc1F,–,–,–,–,–,–,·,·
Cc1ccc(S(=O)(=O)NC2CCCCC2)cc1C(=O)N1CCC(C(N)=O)CC1,–,–,35.5,–,–,–,–,–
O=S(=O)(Nc1ccc(C(O)(C(F)(F)F)C(F)(F)F)cc1)c1ccc(Cl)c2nonc12,·,·,42,·,·,·,51,48
CCc1cc2c(nc1CC)CCCN2S(=O)(=O)c1ccccc1C,·,·,·,–,–,·,·,·
CCn1c(C)nc2cc(C(=O)NNC(=S)Nc3ccc(F)cc3)ccc21,–,–,–,–,–,–,·,·
O=C(/C=C/c1ccccc1)/C=C/c1ccccc1,·,–,73.9,–,–,–,98.9,91.8
CC(C)c1ccc(N2C=Nc3ccc(C(C)C)cc3C2)cc1,–,–,36.5,–,–,–,24.2,–
CCn1cnc2c1c(=O)n(CC(=O)Nc1cc(C)on1)c(=O)n2Cc1ccccc1,–,–,–,–,–,–,·,·
CNC(=O)/C(C#N)=C/c1ccc(-c2nc3ccccc3s2)o1,·,·,35,–,–,–,–,–
CCCCCCCCCCCCCCCC[n+]1ccc(/C=N/O)cc1,–,–,31,–,–,13,–,–
CC(=O)Oc1c(Cl)cc(N(C(C)=O)S(=O)(=O)c2ccccc2)c2ccccc12,·,·,58,–,–,–,49,15
N#CC1=C2SCN(c3ccccc3)CN2C(=O)CC1c1ccccc1Cl (stereo not drawn),–,–,–,–,–,–,·,·
COc1cc(OC)cc(-c2noc(-c3csc([C@@H]4C[C@H](O)[C@@H](CO)O4)n3)n2)c1,·,·,–,–,–,·,·,·
C=C1C(=O)[C@]23C[C@H]1CCC2[C@@]1(C)C(C[C@@H]3O)[C@](C)(C(=O)OC)CC[C@@H]1O (stereo partly drawn),·,·,39,–,–,·,67,108
SMILES,ALR inh,Rtt109 Vps75,ABHD5 PLIN5 PPI,rCAG binder,PRMT1 inh,LANA-H2B inh,ABHD5 PLIN5 conf,HNF4 split-luc
CC(CNC(=O)CCS(=O)(=O)c1ccc2c(c1)oc(=O)n2C)c1ccccc1 (stereo not drawn),–,–,–,–,–,–,·,·
CC[C@@H](C)[C@H](NC(=O)OC(C)(C)C)c1nnc(S(=O)(=O)Cc2cc(C)ccc2C)o1,–,132.9,60.9,–,–,–,72.2,102.0
COc1ccc(CCNC(=O)CN(c2cccc([N+](=O)[O-])c2)S(C)(=O)=O)cc1OC,·,–,82,–,–,–,–,–
CSC[C@H](NC(=O)COc1cc2c(c3oc(=O)c(C)c(C)c13)CCC(C)(C)O2)C(=O)O,·,–,–,–,–,–,·,·
C#CCNC(=O)C[C@@H]1C(=O)N(CC=C)C2=CCCCC[C@]21C(=O)OC,·,·,·,–,–,·,·,·
c1ccc(CSc2nnc(-c3ccco3)n2Cc2ccco2)cc1,–,·,–,–,–,–,·,·
CC(C)NC(=O)/C(C#N)=C/c1cccc(NC(=O)c2ccccc2Cl)c1,–,–,28.2,–,–,–,65.2,56.7
O=C(Cn1nc(CNc2ccc(Cl)cc2)[n+]2c1CCCCC2)c1ccccc1,–,–,25,–,–,–,–,–
Cc1ccc(S(=O)(=O)N2C(N)=C(C(=O)NCc3ccc(Br)cc3)C(c3ccc(Cl)cc3)C2C(=O)c2ccccc2)cc1 (stereo not drawn),·,·,·,·,–,·,·,·
CSC(=Nc1ccccc1)N=C(SCc1ccccc1)N(C)C,·,–,80.7,–,–,·,95.7,56.7
CCOC(=O)C(NC(=O)c1ccccc1Cl)(Nc1sc2c(c1C(N)=O)CCC2)C(F)(F)F (stereo not drawn),·,–,23.5,–,–,·,22.8,26.5
O=C(CSc1nnc(-c2cccnc2)n1Cc1ccco1)c1ccc2ccccc2c1,–,·,65,–,–,–,53,76
COC(=O)[C@]12C[C@H](CC(=O)NCc3ccc(OC)c(OC)c3)C(=O)N(Cc3ccco3)C1=C[C@H](C1CCCC1)O[C@@H]2C,·,·,·,–,–,·,·,·
C[C@H]1CN([C@@H](C)CO)C(=O)c2cccc(NC(=O)Nc3ccc(C(F)(F)F)cc3)c2O[C@H]1CN(C)C,–,–,28.3,–,–,–,–,–
CC(C)(C)c1ccc(C(=O)Nc2nnc(SCC(=O)NCC3CCCO3)s2)cc1 (stereo not drawn),–,–,–,–,–,–,·,·
O=C(CSc1nc2ccccc2n1Cc1ccccc1Cl)N/N=C\c1cccc(Oc2ccccc2)c1,·,·,·,–,–,·,·,·
COc1cc(/C=C/C(=O)c2ccc(Cl)s2)cc(OC)c1O,–,–,38.1,·,·,–,74.3,38.0
COc1ccc(NC(=O)c2cc(NC(=O)C3CCCCC3C(=O)O)ccc2N2CCOCC2)cc1 (stereo not drawn),–,–,24,–,–,–,–,–
CCOC(=O)C1=C(O)/C(=C/c2ccc(-c3ccccc3C(=O)O)o2)SC1=Nc1ccc(C)cc1,·,?,27,–,–,·,–,–
